# Experimental data: paper PMC11574364
# How the values were obtained:
# Test in all cases: protein domain microarray probed with biotinylated miRNA; Domain array: 20 mM Tris-HCl pH 7.4, 200 mM KCl, 0.2 mM EDTA, 0.05% NP40, 2 ug/ul heparin, overnight 4 C. ORF array: PBS pH 7.0 with RNase inhibitor, 100 ng RNA; high values mean tight binding
# Conditions in all cases: ssRNA
# [1] = molecular target: T1, RBM5 (Homo sapiens, UniProt P52756)
# T1 sequence: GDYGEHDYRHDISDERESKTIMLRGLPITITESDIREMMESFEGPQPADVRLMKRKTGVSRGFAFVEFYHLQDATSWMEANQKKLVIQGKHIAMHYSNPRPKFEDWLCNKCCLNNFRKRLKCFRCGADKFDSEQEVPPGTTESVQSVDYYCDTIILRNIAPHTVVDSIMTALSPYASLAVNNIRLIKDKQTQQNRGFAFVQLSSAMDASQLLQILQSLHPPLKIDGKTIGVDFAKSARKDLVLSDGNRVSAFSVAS
# [2] = molecular target: T2, RKHD4(1-2) (Homo sapiens, UniProt A1L020)
# T2 sequence: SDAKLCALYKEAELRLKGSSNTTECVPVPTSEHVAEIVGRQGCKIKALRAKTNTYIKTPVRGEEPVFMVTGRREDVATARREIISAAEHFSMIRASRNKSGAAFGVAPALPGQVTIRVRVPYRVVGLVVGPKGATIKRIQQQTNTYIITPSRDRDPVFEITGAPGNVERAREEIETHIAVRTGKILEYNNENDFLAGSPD
# [3] = molecular target: T3, SRP46 (Homo sapiens, UniProt Q9BRL6)
# T3 sequence: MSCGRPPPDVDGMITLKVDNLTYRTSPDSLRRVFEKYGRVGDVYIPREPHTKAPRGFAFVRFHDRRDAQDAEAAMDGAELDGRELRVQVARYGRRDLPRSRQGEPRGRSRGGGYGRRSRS
# [4] = molecular target: PPIE (Homo sapiens, UniProt Q9UNP9)
# Chain of PPIE (Q9UNP9 1-110): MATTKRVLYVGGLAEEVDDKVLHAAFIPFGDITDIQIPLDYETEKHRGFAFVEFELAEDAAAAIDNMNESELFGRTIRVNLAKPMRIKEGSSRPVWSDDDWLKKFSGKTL
# [5] = molecular target: RBMXL2 (Homo sapiens, UniProt O75526)
# Chain of RBMXL2 (O75526 1-110): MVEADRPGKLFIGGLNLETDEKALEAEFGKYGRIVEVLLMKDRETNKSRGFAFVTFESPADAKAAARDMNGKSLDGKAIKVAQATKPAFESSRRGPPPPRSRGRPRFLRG
# [6] = molecular target: ADAD1 (Homo sapiens, UniProt Q96M93)
# Chain of ADAD1 (Q96M93 77-182): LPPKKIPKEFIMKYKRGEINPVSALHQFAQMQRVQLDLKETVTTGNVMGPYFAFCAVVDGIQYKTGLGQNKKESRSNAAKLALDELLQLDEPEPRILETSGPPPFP
# [7] = molecular target: T4, SFRS5 (Homo sapiens, UniProt Q13243)
# T4 sequence: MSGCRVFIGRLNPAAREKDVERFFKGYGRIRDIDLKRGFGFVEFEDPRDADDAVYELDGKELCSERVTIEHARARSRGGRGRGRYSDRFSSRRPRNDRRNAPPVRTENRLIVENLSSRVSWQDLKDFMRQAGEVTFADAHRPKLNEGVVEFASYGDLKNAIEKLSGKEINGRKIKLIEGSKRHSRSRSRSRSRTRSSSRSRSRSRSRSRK
# [8] = molecular target: T5, ANKHD1 (Homo sapiens, UniProt Q8IWZ3)
# T5 sequence: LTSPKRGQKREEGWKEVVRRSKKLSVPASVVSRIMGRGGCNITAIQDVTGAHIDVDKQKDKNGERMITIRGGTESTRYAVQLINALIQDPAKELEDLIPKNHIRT
# [9] = molecular target: T6, RBM34 (Homo sapiens, UniProt P42696)
# T6 sequence: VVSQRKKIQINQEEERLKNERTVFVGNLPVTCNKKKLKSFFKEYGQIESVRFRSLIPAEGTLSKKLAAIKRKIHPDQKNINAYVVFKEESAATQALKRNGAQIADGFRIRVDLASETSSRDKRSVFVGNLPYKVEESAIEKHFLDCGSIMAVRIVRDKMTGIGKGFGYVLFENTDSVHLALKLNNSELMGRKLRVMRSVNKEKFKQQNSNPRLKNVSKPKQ
# [10] = molecular target: PRPF8 (Homo sapiens, UniProt Q6P2Q9)
# Chain of PRPF8 (Q6P2Q9 965-1100): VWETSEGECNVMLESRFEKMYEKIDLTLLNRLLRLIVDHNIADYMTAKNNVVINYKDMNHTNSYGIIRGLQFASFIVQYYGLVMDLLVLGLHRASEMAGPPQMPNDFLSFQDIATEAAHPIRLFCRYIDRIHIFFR
Sequence,binding signal [1],binding signal [2],binding signal [3],binding signal [4],binding signal [5],binding signal [6],binding signal [7],binding signal [8],binding signal [9],binding signal [10]
UAGCUUAUCAGACUGAUGUUGA,21.2 ± 2.33 fluorescence intensity,932 ± 115 fluorescence intensity,41.5 ± 2.43 fluorescence intensity,91.8 ± 5.98 fluorescence intensity,826.37 ± 0.587 fluorescence intensity,–,–,–,–,–
UGAGGUAGUAGGUUGUGUGGUU,858 ± 19.2 fluorescence intensity,1430 ± 37.1 fluorescence intensity,1046 ± 4.09 fluorescence intensity,1030 ± 108 fluorescence intensity,1610 ± 44.5 fluorescence intensity,157 ± 3.28 fluorescence intensity,215 ± 3.13 fluorescence intensity,101 ± 1.94 fluorescence intensity,228 ± 3.75 fluorescence intensity,–
UGAGGUAGUAGGUUGUAUGGUU,930 ± 19.2 fluorescence intensity,1640 ± 102 fluorescence intensity,1040 ± 52.8 fluorescence intensity,958 ± 40.9 fluorescence intensity,1440 ± 338 fluorescence intensity,97.885 ± 0.0354 fluorescence intensity,155 ± 8.02 fluorescence intensity,53.6 ± 1.31 fluorescence intensity,153 ± 25.5 fluorescence intensity,22 ± 1.98 fluorescence intensity
UGAGGUAGUAGGUUGUAUAGUU,356 ± 13.4 fluorescence intensity,1130 ± 28.7 fluorescence intensity,208 ± 90.3 fluorescence intensity,232 ± 2.04 fluorescence intensity,867 ± 9.01 fluorescence intensity,23.1 ± 6.46 fluorescence intensity,–,21.6 ± 2.06 fluorescence intensity,40.9 ± 12.8 fluorescence intensity,25.3 ± 8.73 fluorescence intensity
AGAGGUAGUAGGUUGCAUAGUU,1310 ± 32.6 fluorescence intensity,1980 ± 164 fluorescence intensity,1390 ± 35.5 fluorescence intensity,817 ± 64.4 fluorescence intensity,2569 ± 8.99 fluorescence intensity,65 ± 1.55 fluorescence intensity,151 ± 12.7 fluorescence intensity,37.7 ± 0.622 fluorescence intensity,148 ± 10.7 fluorescence intensity,–
CAGUGCAAUGAUGAAAGGGCAU,593 ± 12.6 fluorescence intensity,1280 ± 81.8 fluorescence intensity,797 ± 34.1 fluorescence intensity,451 ± 19.3 fluorescence intensity,1800 ± 20.8 fluorescence intensity,44.5 ± 2.96 fluorescence intensity,151 ± 10.5 fluorescence intensity,27.3 ± 0.926 fluorescence intensity,102 ± 9.41 fluorescence intensity,31.6 ± 16.2 fluorescence intensity
